Source: the supplement of paper PMC6897291

Tests used:
U-2932 [1] = assay: growth inhibition by drug alone (1 - RLU/untreated control) (fraction); higher = stronger inhibition; details: 177Lu-lilotomab satetraxetan 0 ug/ml
Outline: (§1)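 With or without 18 h pretreatment by a radiolabelled anti-CD37 antibody conjugate (~600 MBq/mg; 0.5 µg/ml RIVA, 1 µg/ml U-2932), RIVA and U-2932 cells were washed and plated at 3,000 cells/well. Pre-printed compound doses were 10/100 nM for RIVA and 10/1,000 nM for U-2932. Growth inhibition uses RealTime-Glo RLU relative to the untreated no-drug wells. The calculation is 1 − RLU/mean of 48 such wells per plate, with reads daily from day 3 after 1 h at 37°C.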

RIVA [2] = assay: as above; details: 177Lu-lilotomab satetraxetan 0 ug/ml
Outline: as §1

U-2932 [3] = assay: growth inhibition by drug plus 177Lu-lilotomab satetraxetan (1 - RLU/untreated control) (fraction); higher = stronger inhibition; details: 177Lu-lilotomab satetraxetan 1 ug/ml
Outline: as §1

RIVA [4] = assay: as above; details: 177Lu-lilotomab satetraxetan 0.5 ug/ml
Outline: as §1

Structure (SMILES) | growth inhibition by drug alone (U-2932 [1]; 10 nM, time (day): 3) | growth inhibition by drug alone (U-2932 [1]; 10 nM, time (day): 4) | growth inhibition by drug alone (U-2932 [1]; 10 nM, time (day): 5) | growth inhibition by drug alone (U-2932 [1]; 10 nM, time (day): 6) | growth inhibition by drug alone (U-2932 [1]; 1000 nM, time (day): 3) | growth inhibition by drug alone (U-2932 [1]; 1000 nM, time (day): 4) | growth inhibition by drug alone (U-2932 [1]; 1000 nM, time (day): 5) | growth inhibition by drug alone (U-2932 [1]; 1000 nM, time (day): 6) | growth inhibition by drug alone (RIVA [2]; 10 nM, time (day): 3) | growth inhibition by drug alone (RIVA [2]; 10 nM, time (day): 4) | growth inhibition by drug alone (RIVA [2]; 10 nM, time (day): 5) | growth inhibition by drug alone (RIVA [2]; 10 nM, time (day): 6) | growth inhibition by drug alone (RIVA [2]; 100 nM, time (day): 3) | growth inhibition by drug alone (RIVA [2]; 100 nM, time (day): 4) | growth inhibition by drug alone (RIVA [2]; 100 nM, time (day): 5) | growth inhibition by drug alone (RIVA [2]; 100 nM, time (day): 6) | growth inhibition by drug plus 177Lu-lilotomab satetraxetan (U-2932 [3]; 10 nM, time (day): 3) | growth inhibition by drug plus 177Lu-lilotomab satetraxetan (U-2932 [3]; 10 nM, time (day): 4) | growth inhibition by drug plus 177Lu-lilotomab satetraxetan (U-2932 [3]; 10 nM, time (day): 5) | growth inhibition by drug plus 177Lu-lilotomab satetraxetan (U-2932 [3]; 10 nM, time (day): 6) | growth inhibition by drug plus 177Lu-lilotomab satetraxetan (U-2932 [3]; 1000 nM, time (day): 3) | growth inhibition by drug plus 177Lu-lilotomab satetraxetan (U-2932 [3]; 1000 nM, time (day): 4) | growth inhibition by drug plus 177Lu-lilotomab satetraxetan (U-2932 [3]; 1000 nM, time (day): 5) | growth inhibition by drug plus 177Lu-lilotomab satetraxetan (U-2932 [3]; 1000 nM, time (day): 6) | growth inhibition by drug plus 177Lu-lilotomab satetraxetan (RIVA [4]; 10 nM, time (day): 3) | growth inhibition by drug plus 177Lu-lilotomab satetraxetan (RIVA [4]; 10 nM, time (day): 4) | growth inhibition by drug plus 177Lu-lilotomab satetraxetan (RIVA [4]; 10 nM, time (day): 5) | growth inhibition by drug plus 177Lu-lilotomab satetraxetan (RIVA [4]; 10 nM, time (day): 6) | growth inhibition by drug plus 177Lu-lilotomab satetraxetan (RIVA [4]; 100 nM, time (day): 3) | growth inhibition by drug plus 177Lu-lilotomab satetraxetan (RIVA [4]; 100 nM, time (day): 4) | growth inhibition by drug plus 177Lu-lilotomab satetraxetan (RIVA [4]; 100 nM, time (day): 5) | growth inhibition by drug plus 177Lu-lilotomab satetraxetan (RIVA [4]; 100 nM, time (day): 6)
CC(C)(C)c1ccc(S(=O)(=O)/C=C/C#N)cc1 | 0.0951 | 0.0673 | -0.0262 | -0.0534 | 0.386 | 0.401 | 0.352 | 0.365 | -0.0115 | -1.37e-05 | -0.0516 | -0.202 | -0.0892 | -0.063 | -0.0854 | -0.195 | -0.0145 | 0.0216 | 0.0584 | 0.0727 | 0.517 | 0.565 | 0.534 | 0.533 | 0.438 | 0.555 | 0.567 | 0.581 | 0.452 | 0.513 | 0.508 | 0.495
CC(C)C[C@H](NC(=O)[C@@H](O)[C@H](N)Cc1ccccc1)C(=O)O [Ubenimex (Bestatin)] | 0.0863 | 0.0556 | -0.0551 | -0.108 | -0.043 | -0.0237 | -0.0577 | -0.0906 | 0.135 | 0.0658 | -0.0244 | -0.181 | 0.0407 | 0.0221 | 0.00426 | -0.114 | 0.0135 | 0.0451 | 0.0835 | 0.192 | -0.112 | -0.0121 | -0.00508 | 0.0506 | 0.428 | 0.535 | 0.552 | 0.573 | 0.504 | 0.54 | 0.554 | 0.541
O=c1oc2c(O)c(O)cc3c(=O)oc4c(O)c(O)cc1c4c23 [Ellagic acid] | -0.0386 | -0.0333 | -0.0157 | 0.0286 | -0.0768 | -0.0331 | -0.0763 | -0.143 | -0.12 | -0.115 | -0.166 | -0.332 | -0.107 | -0.127 | -0.152 | -0.219 | -0.0253 | -0.00558 | 0.0162 | 0.137 | -0.104 | -0.00651 | 0.0116 | 0.067 | 0.371 | 0.481 | 0.517 | 0.531 | 0.323 | 0.399 | 0.402 | 0.388
CCC(CC)CC1(C(=O)Nc2ccccc2SC(=O)C(C)C)CCCCC1 | 0.0325 | 0.00234 | 0.00914 | 0.0506 | -0.0537 | -0.0604 | -0.0741 | -0.00871 | -0.0908 | -0.101 | -0.128 | -0.174 | -0.0374 | -0.15 | -0.166 | -0.178 | 0.00638 | 0.0745 | 0.111 | 0.2 | -0.0639 | -0.00533 | 0.0344 | 0.206 | 0.496 | 0.541 | 0.564 | 0.567 | 0.369 | 0.456 | 0.462 | 0.476
